Tg IFNy HTS – T. gondii growth inhibition with IFN-gamma, primary screen, cell-based. AID 1259416, 2018. activity change, negative = inhibition, % (test concentration not listed). Toxoplasma gondii growth in IFN-gamma-treated host cells; stronger effect = lower value. 3.8% of 69,000 active; in the data active = activity change below about -70%, passing the limit was not always enough;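 also: host cells are HeLa cells infected with Toxoplasma gondii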
The depositor's hits bear a star; ! = not active in a repeat. This is one part of a sample in which hits are shown more often than they occur.

SMILES | Tg IFNy HTS
CC(C)c1ccc(C(=O)N2CCC3(CCCN(C)C3=O)C2)c(=O)n1C (stereo unspecified) | -1.2
CCOC(=O)c1coc(N2CCC3(CC2)C(=O)Nc2ccccc23)n1 | 48.0
O=C1NCC2(CCN(CC3(O)CCCN(CCc4ccccc4)C3=O)CC2)O1 (stereo unspecified) | -5.3
CC(C)n1nc(CNc2ncccn2)c2c1CN(C(=O)N(C)C)CC2 | -75.5*
COc1ccc(-c2cc(C(=O)NCCc3nc4cc(C)c(C)cc4[nH]3)nn2C)cc1 | -1.5
COCCSc1nnc(NC(=O)COc2ccc3c(c2)OCO3)s1 | -83.0*
CC(Cc1cnccn1)NC(=O)c1cn(C/C=C/c2ccccc2)nn1 (stereo unspecified) | 3.5
O=C(c1ccccc1)n1ccc(-c2cccs2)n1 | -22.9
O=C(c1ncoc1-c1ccccc1)N1CCOC(c2ccc(Cl)cc2)C1 (stereo unspecified) | -40.0
CCN(CC)CCNc1nc(-c2ccccn2)nc2c1CCN(Cc1ccc(C)cc1)C2 | -43.2
CN1CCn2c(-c3ccccc3)cnc2C12CCN(C(=O)N1CCOCC1)CC2 | 2.0
COc1ccc(C(=O)N2CCCC(c3oncc3-c3cc(C)no3)C2)cc1 (stereo unspecified) | -3.5
Cc1nn(Cc2nc(-c3ccc(NC(=O)c4cccc(F)c4)cc3)oc2C)c(C)c1C | 48.8
CC(NC(=O)c1cccc2ccnn12)c1cn2ccsc2n1 (stereo unspecified) | 1.1
CCOCC12CCCOC1CCN(S(=O)(=O)c1cccnc1)C2 (stereo unspecified) | -17.6
CCOc1ccc(NC(=O)N2CCC3(CC2)Nc2ccccc2-n2cccc23)cc1 | 225.9
COc1ccccc1-c1nc(Cn2nnc(C(=O)Nc3ccc(Br)cc3)c2C)c(C)o1 | 34.2
COc1ccc(S(=O)(=O)Nc2ccc3c(c2)C(=O)N([C@@H](C)CO)C[C@H](C)[C@H](CN(C)Cc2ccc(C(F)(F)F)cc2)OCCCC[C@H](C)O3)cc1 | -107.3*
Cc1nc(-c2ccccn2)nc(SCc2ccccc2)c1Cl | -89.3*
CCn1c(=O)c(-c2nc(-c3ccc(F)cc3)no2)c(O)c2ccc(F)cc21 | 104.2
O=c1[nH]c(=O)n([C@H]2C[C@H](O)[C@@H](CO)O2)cc1I | 21.2
COc1ccc(-c2cc(C(=O)Nc3ccc(C)cc3-c3cc(C)[nH]n3)no2)cc1 | -78.1*
Cc1ccccc1C(C(=O)N1CCN(C2CCOCC2)CC1)N(C)C (stereo unspecified) | -5.7
CC1CCN(c2cc(-n3cnc(C(=O)N4CCC(N5CCCCC5)CC4)c3)ncn2)CC1 | 191.7
O=C1CC2(CCN(C(=O)Cc3ccc4c(c3)OCO4)CC2)CN1 | -56.8
SMILES | Tg IFNy HTS
Cc1ccc2c(c1C)-n1cccc1C1(CCN(S(=O)(=O)c3ccc(F)cc3)CC1)N2 | 7.8
CCc1ccc(NC(=O)C(=O)NCCc2sc(-c3ccccc3)nc2C)cc1 | 132.4
CCc1cccc(NS(=O)(=O)c2cc3c4c(c2)CCN4C(=O)CC3)c1 | -80.9*
COc1ccc(-c2cc(N)n(C)n2)cc1 | 110.5
CCSc1nnc(NC(=O)c2cc(S(=O)(=O)N3CCCCC3)cs2)s1 | -20.7
CCN1c2cc(C)ccc2-n2cccc2C12CCN(C(=O)Nc1cc(Cl)ccc1OC)CC2 | -115.5*
COc1cc(NC(=O)c2nc(-c3cccc(F)c3)n3c2CCCCC3)cc(OC)c1OC | -105.5*
c1csc(-c2nnc(Cc3ccncc3)c3ccccc23)c1 | -90.9*
O=c1cc(CN2CCN(c3cccc(Cl)c3)CC2)c2cc(O)c(-c3ccccc3)cc2o1 | 33.4
COc1cc(-c2nc3ccccc3n2C)cc(OC)c1OC | 2.3
Cc1ccc(C)c(OC(C)C(=O)NCCc2n[nH]c3c2CCCC3)c1 (stereo unspecified) | 8.5
CS(=O)(=O)N1Cc2ccccc2C2(CCN(C3CCOCC3)CC2)C1 | 47.4
CC(C)n1c(/C=C/[C@@H](O)C[C@@H](O)CC(=O)O)c(-c2ccc(F)cc2)c2ccccc21 | -77.8*!
CN1CC[C@@]2(CN(C(=O)[C@H]3CCCO3)C[C@H]2c2ccccc2)C1=O | 153.3
CN(C)S(=O)(=O)N1C[C@H]2CCCO[C@H]2[C@@H](Nc2ccccn2)C1 | -1.1
CC(C)Nc1n[nH]c2nc(C3CCN(C(=O)C(C)C)CC3)cc(C(F)(F)F)c12 | -65.3
CC(C)Oc1cccc(-c2cccc(N3CCNCC3)n2)c1 | 9.8
COc1cccc(-c2cn[nH]c2C2CCN(C(=O)CN3CCOC3=O)CC2)c1 | -3.4
O=C1CC(c2ccc3cccc(O)c3n2)c2cc3cn[nH]c3cc2N1 (stereo unspecified) | 7.3
O=C(c1cccnc1)N1CCOC2CC(COc3ccccn3)CC21 (stereo unspecified) | 16.2
COc1ccc2[nH]c3c(c2c1)CCNC31C(=O)N(C)c2ccccc21 (stereo unspecified) | 310.6
COc1ccc(-c2nc3c(s2)CN(S(=O)(=O)c2ccc(Cl)cc2)CC3)cc1 | 16.4
CN(C)/N=N/c1nc[nH]c1C(N)=O | -83.2*
O=C(c1ccccc1)c1ccc(O)c(C(c2ccccc2Cl)N2CCCCC2)c1O (stereo unspecified) | -96.8*
CCOCC1CN(Cc2cnn(C)c2)Cc2ncn(C)c21 (stereo unspecified) | -0.1
SMILES | Tg IFNy HTS
CN(Cc1cccnc1)C1CCN(C(=O)c2cnccn2)C(C(=O)O)C1 (stereo unspecified) | 8.1
Cc1nn(Cc2nnc(SCc3c(F)cccc3Cl)n2C)c(C)c1Br | -23.8
CCn1c2ccccc2c2cc(CN3CCN(C(=O)CCC4CCCC4)CC3)ccc21 | -60.5
Cc1oc(-c2ccc(C(=O)NCc3cccc(F)c3)cc2)nc1CN1CCN(c2ccccc2)CC1 | 14.2
Cc1ccc(NC(=O)CN2C(=O)CCc3cc(S(=O)(=O)N4CCCC4)ccc32)cc1C | 18.6
C=CC(=O)Nc1ccc2c(c1)CCC(=O)N2CCC | -10.7
CCOC(=O)c1nc(NCc2ccc(C)cc2)c2ccccc2n1 | 6.8
CCn1c(CN2CC[C@@H](c3sccc3C)[C@H](O)C2)nc2ccccc21 | 10.9
CN(C)c1ncnc2c1CCN(CC1CCC1)CC2 | 2.0
COc1ccc(CNc2nc(SCc3ccc(Cl)cc3)nc3ccccc23)cc1 | -61.2
CN1CCOCC2(CCCN(C(=O)Cc3ccsc3)C2)C1 (stereo unspecified) | 2.6
NC(=O)C1CCCc2c1[nH]c1ccc(Cl)cc21 (stereo unspecified) | -8.3
CC(=O)N1CCC(C(=O)NCc2ccccc2)(N(Cc2ccccc2)C(=O)c2ccc(C)cc2)CC1 | 36.3
O=C(c1ccnnc1)N1CCC2(CC1)CN(CCO)Cc1ccccc12 | -53.9
Cc1ccc2[nH]c(=O)c(-c3nc(-c4ccc(F)cc4)no3)c(O)c2c1 | 14.2
Cc1cc(C)n(Cc2nc(-c3ccc(NC(=O)Cc4ccccc4F)cc3)oc2C)n1 | -7.9
O=C(CN1C(=O)CCc2cc(Br)ccc21)NCC1CCN(Cc2ccccc2F)CC1 | -42.9
Cc1noc(-c2cc(=O)n(CC(=O)Nc3ccc(N(C)C)cc3)c3ccccc23)n1 | 132.1
COCCNC(=O)c1nc(Nc2cccc(C)c2)c2ccccc2n1 | -32.6
O=C(NCCC1=CCCCC1)c1nc(Nc2ccccc2)c2ccccc2n1 | -76.4*
O=C(c1ccc(/C=C/c2n[nH]c3ccccc23)cc1)N1CCNCC1 | -67.5
O=C(CC1CCS(=O)(=O)C1)N[C@H]1C2CCCCC2[C@@H]1c1ccccc1 (stereo partly specified) | -24.9
CN1CC2(CCN(C(=O)c3csc(-c4cccnc4)n3)C2)OC1=O (stereo unspecified) | -5.3
Cc1ccc([N+](=O)[O-])cc1S(=O)(=O)N(C)/N=C/c1cnc2ccc(Br)cn12 | -80.4*
